# High-throughput results as filed in PubChem.
# The list is not random: actives were taken first. Their share in the collection is about 3.3%.
# Statin myotox sup: protects C2C12 myotubes from simvastatin toxicity. 0.78% of 330,000 active. rescue of ATP level, % at 7.49 µM. ATP luminescence, 48 h; scaled: DMSO 0, geranylgeraniol control 100;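 active means mean ATP rescue above about 67%, or every replicate alone reaching that limit, limit read from the data, passing the limit was not always enough; inconclusive means no clear call, values can overlap the other calls; inactive means mean under the limit and some replicate under it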;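 further: myotubes were challenged with 10 µM simvastatin during compound exposure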
# esBAF inh: inhibitors of esBAF chromatin remodeling in mouse ES cells. Bmi1-luciferase knock-in reporter, 24 h; 100% = twice the neutral-well signal. reporter increase, % at 12.5 µM. 2% of 350,000 active. AID 602393; in the data active means activation above about 40%; inconclusive means no clear call, values can overlap the other calls;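 further: 0% = median of the plate's neutral control wells and 100% = double that signal; a rise in the Bmi1 reporter signal indicates esBAF inhibition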
# Wnt bcat act: Wnt/beta-catenin pathway activation; 1.2% of 300,000 active; activation, % at 9.35 µM; Wnt/beta-catenin reporter cell assay, activator, plate reader; in the data active means activation above about 30%, passing the limit was not always enough; inconclusive means no clear call, values can overlap the other calls;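 further: 0% = neutral control wells and 100% = positive control wells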
# MITF TRPM1 HTS: MITF TRPM1 promoter activation in melanoma cells; SK-MEL-5 TRPM1-promoter luciferase, 24 h; % of positive control, neutral wells = 0; activation, % at 12.5 µM; 0.75% of 300,000 active;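 active means mean activation of at least 80% with every replicate also reaching 80%; inconclusive means mean reaches 80% but some replicate falls short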;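 further: 0% = neutral control wells and 100% = parthenolide positive control wells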
# FXN GAA850 act: activators of GAA850 frataxin (FXN) promoter | HEK293 lucGAA850 FXN promoter luciferase reporter, 24 h; percent of 10 µM SAHA response | activation, % at 6 µM | 0.56% of 360,000 active | AID 540364;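 active means activation above the average of all compounds screened plus 3 SD, cutoff fixed separately per campaign, cut at about 7.5% in these data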;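 further: 0% = DMSO wells and 100% = 10 µM SAHA wells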
# Ring1 derepress: de-represses Ring1 in mouse ESCs, confirming esBAF inhibition | shares compounds with esBAF inh | fold change at 33 µM | AID 743176 | mouse ESC E14, Ring1 mRNA RT-qPCR fold change | 550 tested, under 10 active;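 active means Ring1 gene expression raised more than 2-fold over untreated cells in both replicates at either tested dose; inconclusive means only one replicate above 2-fold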;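 further: Ring1 transcript normalised to actin housekeeping signal by TaqMan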
# esBAF Fgf4 qPCR: esBAF inhibition confirmed by Fgf4 repression; shares compounds with esBAF inh; Fgf4 expression fold change at 33 µM; mouse ESC E14, Fgf4 mRNA qPCR fold change; stronger effect = lower value; 4% of 550 active;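 active means Fgf4 expression under 0.8 fold of control in both repeat measurements at one or both tested doses; inconclusive means under 0.8 fold in just a single repeat measurement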;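 further: Fgf4 transcript normalised to actin in duplex TaqMan qPCR; cells exposed to compound for 24 h before lysis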
# esBAF Bmi1 qPCR: esBAF inhibition confirmed by Bmi1 de-repression; shares compounds with esBAF inh; mouse ESE14 ES cells, Bmi1 mRNA qPCR fold; stronger effect = higher value; fold change at 33 µM; 550 tested, under 10 active;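 active means Bmi1 expression fold change above 6 at either tested concentration, seen in replicate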
# A549 tox SP: cytotoxicity in A549 cells. shares compounds with esBAF inh. plate reader. cell viability change % (negative = cytotoxic), % at 25 µM, hits read low. 550 tested, under 10 active. AID 743188; call rule not given here
# HepG2 tox SP: HepG2 cell cytotoxicity at single point; plate reader; stronger effect = lower value; 4% of 550 active; activity change, negative = inhibition, % at 25 µM; shares compounds with esBAF inh; in the data active means activity change below about -50%
# HEK293 tox SP: kills or reduces viability of HEK293 cells; shares compounds with esBAF inh; HEK293 cytotoxicity, plate reader; activity change, negative = inhibition, % at 25 µM, hits read low; 3% of 550 active; AID 743190; in the data active means activity change below about -38%, passing the limit was not always enough
# The depositor's hits bear a star; ? = inconclusive; nt = not tested or not shown.
SMILES,Statin myotox sup,esBAF inh,Wnt bcat act,MITF TRPM1 HTS,FXN GAA850 act,Ring1 derepress,esBAF Fgf4 qPCR,esBAF Bmi1 qPCR,A549 tox SP,HepG2 tox SP,HEK293 tox SP
COc1cccc(Nc2cc(C)c3ccccc3n2)c1,-9.6,65.6*,13.3,61.3,1.5,1.11,0.884,1.83,-9.1,-44.5,-25.4
Cc1ccc(C(=O)N2CCc3ccccc32)cc1C,-3.6,52.2*,22.2,nt,5.8,1.25,0.996,1.54,9.5,19.0,-6.1
COc1ccc(-c2csc(C(NC(C)=O)c3cccc(F)c3)n2)cn1 (stereo not given),6.3,-11.5,-0.9,nt,0.2,nt,nt,nt,nt,nt,nt
C=CCNC(=O)c1c(Cl)cnn1-c1ccc(C)cc1,nt,nt,13.6,35.5,7.0,nt,nt,nt,nt,nt,nt
C[C@H](CO)N1C[C@H](C)[C@@H](CN(C)S(=O)(=O)c2ccccc2)OCCCC[C@H](C)Oc2ccc(NS(=O)(=O)c3ccc(Cl)cc3)cc2C1=O,nt,5.4,nt,nt,nt,nt,nt,nt,nt,nt,nt
CCCOc1ccc(N/C=C/C(=O)c2ccc(OC)c(OC)c2)cc1,2.0,2.9,1.3,14.4,3.0,nt,nt,nt,nt,nt,nt
C[C@@H]1CN([C@H](C)CO)C(=O)c2cc(-c3cccc(C(=O)N(C)C)c3)cnc2O[C@H]1CN(C)S(=O)(=O)c1ccccc1,-2.3,-8.5,nt,nt,nt,nt,nt,nt,nt,nt,nt
CN1c2ccc(Br)cc2[C@H]2[C@H](CCN2C(=O)C2CCCCC2)[C@H]1CO,15.9,0.6,nt,nt,nt,nt,nt,nt,nt,nt,nt
Brc1ccc(-c2cn3cccnc3n2)cc1,nt,?,nt,nt,0.8,nt,nt,nt,nt,nt,nt
CC(C)Cc1ccc(-c2ccc3nccn3c2)cc1,3.0,66.5*,14.8,nt,2.9,1.17,?,2.04,-4.7,-17.0,0.4
COc1cccc(CNC(=O)Cn2cccc2C(=O)c2ccccc2C)c1,28.0,?,2.2,6.0,-0.5,nt,nt,nt,nt,nt,nt
O=C(Nc1ccncc1)Nc1cccc(Cl)c1Cl,5.5,10.4,5.1,-16.0,0.7,nt,nt,nt,nt,nt,nt
CCNC(=O)O/N=C(\C)c1sc(-c2ccccc2)nc1C,-14.6,62.6*,8.8,nt,1.3,0.965,0.804,1.7,-7.5,-17.1,-17.8
O=C(COc1ccc(/C=N/NC(=O)c2cc3ccccc3o2)cc1Br)Nc1ccccc1,-131.8,?,nt,-92.9,1.2,0.857,?,5.08,-121.3*,-75.3*,-121.0*
O=C(/C=N/NC(=O)c1ccc(Cl)cc1Cl)c1ccccc1,-13.7,59.1*,49.1*,43.3,3.6,1.41,1.1,1.47,-3.0,-28.3,-6.4
COc1ccc(Nc2cc(C)c3c(O)cccc3n2)cc1,-62.1,56.5*,0.1,129.9*,1.0,1.36,1.22,1.22,-7.6,5.9,-13.4
O=C(c1ccncc1)N1N=C(c2ccc(Cl)cc2)CC1c1ccccc1O (stereo not given),7.3,80.3*,17.5,65.0,6.5,1.37,0.826,1.62,12.2,23.6,5.0
Cc1noc(C)c1C(=O)Nc1nc2ccccc2s1,3.9,72.1*,7.9,74.7,1.6,1.26,1.11,1.58,-19.1,7.9,-28.5
CC(C)C#Cc1ccc2c(c1)O[C@H](CN(C)C(=O)C1CCCCC1)[C@@H](C)CN([C@@H](C)CO)S2(=O)=O,-36.3,1.7,nt,nt,nt,nt,nt,nt,nt,nt,nt
COc1ccc(C(=O)Nc2ccc3c(c2)C(=O)N(C)C[C@H](OC)[C@@H](C)CN[C@@H](C)CO3)cc1,27.8,0.0,nt,nt,nt,nt,nt,nt,nt,nt,nt
COC(=O)c1sc(Nc2ccccc2)nc1C,14.5,65.5*,-1.1,78.9,9.9*,1.04,1.32,1.2,5.9,-22.8,-0.9
O=C(CN1CCN(Cc2ccccc2Cl)C1=O)NCc1cccnc1,-0.1,-4.0,4.5,6.7,2.0,nt,nt,nt,nt,nt,nt
O=C1NC(=S)SC1=Cc1cccs1,0.3,0.5,-3.5,-0.2,1.3,nt,nt,nt,nt,nt,nt
